Source: PubChem BioAssay
Active and inactive are the calls of the source.

Columns and labels:
[1] = test system: Wnt5a (protein binding on small-molecule microarray); test: Wnt5a binders on small-molecule microarray, primary screen, biophysical, 635/667 nm fluorescence (AID 1142); settings: 635 nm fluorescence, higher = more signal;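 also: fluorescence read at 667 nm with signal to noise per printed feature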
[2] = cell viability in Huh7 cells, primary screen, cytotoxicity control for HCV replication inhibitor project, CellTiter-Glo luminescence, basal, 48 h (AID 1143); settings: Huh7 HCV replicon, higher = more signal, called active from +8 up or from −8 down;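 also: Huh7 hepatoma cells carrying a hepatitis C replication reporter with no stimulus; test concentration not given here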
[3] = CREB reporter modulators without forskolin, primary screen, cell-based, PC12, CRE-LacZ reporter, unstimulated (AID 1145); settings: no forskolin, luminescence, 4.5 h, higher = more signal, called active from +8 up or from −8 down
[4] = CREB reporter modulators under forskolin, primary screen, cell-based, PC12, CRE-LacZ reporter, forskolin-stimulated (AID 1146); settings: luminescence, 4.5 h, higher = more signal, called active from +8 up or from −8 down;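 also: PC12 cells with 6xCRE LacZ reporter stimulated by forskolin 10 µM; beta-galactosidase reporter signal reflecting CREB driven transcription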
[5] = molecular target: Streptavidin (Streptomyces avidinii) (UniProt P22629); test: streptavidin binders on small-molecule microarray, primary screen, artefact control for SMM compound annotation, biophysical, 635/667 nm fluorescence (AID 1147); settings: streptavidin binding, higher = more signal;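 also: signal reflects streptavidin binding to arrayed compounds as a control protein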
Streptavidin (Streptomyces avidinii), sequence (P22629 whole entry, looked up): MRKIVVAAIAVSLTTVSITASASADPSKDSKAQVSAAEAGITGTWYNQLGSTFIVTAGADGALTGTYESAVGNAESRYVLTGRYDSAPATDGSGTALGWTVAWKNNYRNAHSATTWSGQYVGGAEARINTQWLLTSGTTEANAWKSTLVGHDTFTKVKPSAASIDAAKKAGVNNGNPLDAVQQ

[6] = small-molecule binders of probe aInhba, primary screen, biochemical, small-molecule microarray, 635/667 nm fluorescence (AID 1148); settings: higher = more signal;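 also: score merges 667nm spot fluorescence with signal-to-noise for antibody binding to printed compounds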
[7] = molecular target: Torsin-1A (Homo sapiens) (UniProt O14656); test: torsin A binders from cell lysate, primary screen, small-molecule microarray, wild-type, 635/667 nm (AID 1149); settings: COS7 hTOR1A-WT lysate, 635 nm fluorescence, higher = more signal
Torsin-1A (Homo sapiens), sequence (O14656 whole entry, looked up): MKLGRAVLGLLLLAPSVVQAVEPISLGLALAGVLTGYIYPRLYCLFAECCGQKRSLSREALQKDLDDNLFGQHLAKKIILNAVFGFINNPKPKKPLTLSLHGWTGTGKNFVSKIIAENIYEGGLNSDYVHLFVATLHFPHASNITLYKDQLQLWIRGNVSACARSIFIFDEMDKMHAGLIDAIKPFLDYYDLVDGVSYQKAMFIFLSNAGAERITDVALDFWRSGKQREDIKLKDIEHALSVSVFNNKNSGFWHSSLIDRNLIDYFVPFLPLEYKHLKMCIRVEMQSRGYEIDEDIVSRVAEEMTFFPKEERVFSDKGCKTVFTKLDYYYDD

[8] = molecular target: Torsin-1A (Homo sapiens) (UniProt O14656); test: small-molecule binders of mutant TOR1A in lysate, primary screen, cell lysate, small-molecule microarray, COS7 lysate, 635/667 nm fluorescence (AID 1150); settings: COS7 hTOR1A mutant lysate, 635 nm fluorescence, higher = more signal;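 also: score pools 667 nm emission and signal to noise measuring lysate protein binding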
[9] = test system: Sonic hedgehog protein (Shh); test: small-molecule binders of Shh protein, primary screen, biochemical, small-molecule microarray, 635/667 nm fluorescence (AID 1151); settings: small-molecule microarray binding, 635 nm fluorescence; higher = more signal;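 also: Shh protein binding to compounds spotted on small-molecule microarray slides; score combines spot fluorescence intensity with signal-to-noise across triplicate slides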
[10] = E. coli DRC41 culture turbidity changes, primary screen, E. coli filamentation inducer project, strain DRC41, OD650, 48 h (AID 1152);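 also: E. coli MC1000 strain DRC41 lacking acrAB efflux pump and sulA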; settings: E. coli DRC41 (acrAB sulA), higher = more signal, called active from +8 up or from −8 down
[11] = small-molecule binders of probe aLefty1, primary screen, biochemical, small-molecule microarray, 635/667 nm fluorescence (AID 1153); settings: higher = more signal;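 also: score merges spot fluorescence with signal-to-noise ratio from the scanned slide images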
[12] = PSAC antagonists in infected red cells, primary screen, cell-based, P. falciparum Indochina, OD700, 1 h (AID 1154); settings: P. falciparum Indochina infected RBC osmotic lysis, higher = more signal, called active from +8 up or from −8 down
[13] = PSAC antagonists in infected red cells, primary screen, cell-based, P. falciparum Indochina, OD700, 2 h (AID 1155);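 also: lysis reports solute entry through the parasite surface anion channel PSAC; channel blockers reduce lysis of infected cells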; settings: P. falciparum Indochina infected erythrocytes, osmotic lysis OD700; higher = more signal, called active from +8 up or from −8 down
[14] = osmotic lysis modulators in infected erythrocytes, primary screen, PSAC antagonist project, cell-based, P. falciparum Indochina, OD700, 3 h (AID 1156); settings: higher = more signal, called active from +8 up or from −8 down
[15] = PSAC antagonists in infected red cells, primary screen, cell-based, P. falciparum Indochina, OD700, 18 h (AID 1157); settings: P. falciparum Indochina infected erythrocytes, osmotic lysis OD700, 18 h; higher = more signal, called active from +8 up or from −8 down
[16] = modulators of S6 phosphorylation in cells, primary screen, cell-based, A549, cytoblot, luminescence, serum-stimulated (AID 1158); settings: A549 phospho-S6 cytoblot, 5 h, higher = more signal;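 also: serum-stimulated A549 lung adenocarcinoma cells; signal is phosphorylated S6 detected by cytoblot immunostaining with HRP secondary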
[17] = molecular target: NADPH oxidase 2 (Homo sapiens) (UniProt P04839); test: NOX2-dependent H2O2 signal modulators, primary screen, NOX inhibitor project, cell-based, HEK293-NOX2, PMA-stimulated, Amplex Red fluorescence (AID 1159); settings: 45 min, higher = more signal, called active from +8 up or from −8 down; also: test concentration not given here
NADPH oxidase 2 (Homo sapiens), sequence (P04839 whole entry, looked up): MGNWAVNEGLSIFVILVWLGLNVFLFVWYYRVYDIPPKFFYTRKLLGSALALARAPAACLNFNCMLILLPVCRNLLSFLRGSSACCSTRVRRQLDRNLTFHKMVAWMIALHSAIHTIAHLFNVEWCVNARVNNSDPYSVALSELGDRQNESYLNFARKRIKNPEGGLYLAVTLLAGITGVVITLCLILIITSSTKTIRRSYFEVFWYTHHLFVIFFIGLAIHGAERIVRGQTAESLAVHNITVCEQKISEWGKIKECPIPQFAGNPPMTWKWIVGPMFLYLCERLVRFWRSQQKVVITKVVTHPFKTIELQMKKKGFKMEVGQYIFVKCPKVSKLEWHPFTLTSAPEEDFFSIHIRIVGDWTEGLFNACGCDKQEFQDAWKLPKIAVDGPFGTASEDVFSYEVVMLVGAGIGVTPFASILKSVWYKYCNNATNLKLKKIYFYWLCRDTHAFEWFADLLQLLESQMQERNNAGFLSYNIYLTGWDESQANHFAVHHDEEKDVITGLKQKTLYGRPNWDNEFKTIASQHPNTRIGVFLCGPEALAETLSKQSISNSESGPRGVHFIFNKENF

[18] = molecular target: NADPH oxidase 4 (Homo sapiens) (UniProt Q9NPH5); test: NOX4-dependent H2O2 signal modulators, primary screen, NOX inhibitor project, cell-based, HEK293-NOX4, tetracycline-induced, Amplex Red fluorescence (AID 1160); settings: 45 min, higher = more signal, called active from +8 up or from −8 down
NADPH oxidase 4 (Homo sapiens), sequence (Q9NPH5 whole entry, looked up): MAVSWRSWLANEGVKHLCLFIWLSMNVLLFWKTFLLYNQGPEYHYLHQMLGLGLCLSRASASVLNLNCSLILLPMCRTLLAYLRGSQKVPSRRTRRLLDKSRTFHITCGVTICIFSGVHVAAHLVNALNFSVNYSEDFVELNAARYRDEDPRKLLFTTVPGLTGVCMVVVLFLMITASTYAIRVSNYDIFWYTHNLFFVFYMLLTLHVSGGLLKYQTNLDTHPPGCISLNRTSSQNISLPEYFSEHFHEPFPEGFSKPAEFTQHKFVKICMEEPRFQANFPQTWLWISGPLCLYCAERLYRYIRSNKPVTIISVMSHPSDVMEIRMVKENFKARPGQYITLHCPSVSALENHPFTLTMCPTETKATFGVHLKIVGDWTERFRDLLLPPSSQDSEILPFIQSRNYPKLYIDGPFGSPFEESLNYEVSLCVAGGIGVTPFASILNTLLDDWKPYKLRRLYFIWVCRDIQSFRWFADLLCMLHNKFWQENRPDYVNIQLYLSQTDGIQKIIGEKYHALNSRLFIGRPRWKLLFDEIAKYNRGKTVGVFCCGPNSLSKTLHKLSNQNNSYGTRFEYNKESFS

[19] = molecular target: NADPH oxidase 5 (Homo sapiens) (UniProt Q96PH1); test: NOX5-dependent H2O2 signal modulators, primary screen, NOX inhibitor project, cell-based, HEK293-NOX5, Amplex Red fluorescence (AID 1161); settings: HEK293-NOX5, ionomycin, 45 min, higher = more signal
NADPH oxidase 5 (Homo sapiens), sequence (Q96PH1 whole entry, looked up): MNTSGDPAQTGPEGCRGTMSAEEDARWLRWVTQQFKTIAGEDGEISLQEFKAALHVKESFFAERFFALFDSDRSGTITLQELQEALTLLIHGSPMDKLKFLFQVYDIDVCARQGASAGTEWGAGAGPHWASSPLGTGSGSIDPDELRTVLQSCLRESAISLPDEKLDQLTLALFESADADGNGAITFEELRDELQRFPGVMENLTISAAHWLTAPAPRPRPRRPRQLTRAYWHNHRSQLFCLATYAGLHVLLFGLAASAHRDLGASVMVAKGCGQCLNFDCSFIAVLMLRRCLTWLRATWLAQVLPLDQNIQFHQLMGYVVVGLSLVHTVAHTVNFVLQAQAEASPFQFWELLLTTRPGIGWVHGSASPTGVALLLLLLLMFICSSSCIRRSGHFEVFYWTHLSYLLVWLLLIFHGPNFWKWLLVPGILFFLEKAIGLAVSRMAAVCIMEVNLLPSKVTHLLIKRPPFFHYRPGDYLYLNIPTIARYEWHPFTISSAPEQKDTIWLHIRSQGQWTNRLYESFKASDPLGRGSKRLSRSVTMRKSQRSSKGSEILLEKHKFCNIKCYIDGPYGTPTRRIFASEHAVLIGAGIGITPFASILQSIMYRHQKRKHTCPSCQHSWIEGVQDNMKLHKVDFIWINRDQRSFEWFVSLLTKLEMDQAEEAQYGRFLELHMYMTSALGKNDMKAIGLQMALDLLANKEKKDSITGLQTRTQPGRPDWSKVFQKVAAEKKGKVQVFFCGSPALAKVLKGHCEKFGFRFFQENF

[20] = A549 cell viability effects, profiling panel, calcein-AM fluorescence, 48 h, basal (AID 1162); settings: higher = more signal; also: test concentration not given here

CC(C)CCC[C@@H](C)[C@H]1CC[C@@]2(C)C3=C(CC[C@]12C)[C@@]1(C)CC[C@H](OC(=O)CCl)C(C)(C)C1CC3 (stereo not given in full)
composite z-score [1]: 0.109 | z-score [2]: -0.186 (inactive) | z-score [3]: 1.3 (inactive) | z-score [4]: -0.731 (inactive) | composite z-score [5]: 0.0285 | composite z-score [6]: -0.251 | composite z-score [7]: 0.662 | composite z-score [8]: 0.358 | composite z-score [9]: 0.588 | z-score [10]: 3.33 (inactive) | composite z-score [11]: -0.194 | z-score [12]: -0.0025 (inactive) | z-score [13]: -0.116 (inactive) | z-score [14]: -0.417 (inactive) | z-score [15]: 0.01 (inactive) | z-score [16]: 0.413 | z-score [17]: -0.776 (inactive) | z-score [18]: 0.446 (inactive) | z-score [19]: 0.517 | z-score [20]: 1.98

COCCOC(=O)N1C(=O)[C@@]2(c3cc(C#CC4(O)CCCCCC4)ccc31)[C@H](c1ccccc1OCCO)N1[C@H](c3ccccc3)[C@H](c3ccccc3)OC(=O)[C@H]1[C@@H]2C(=O)Nc1nc2ccccc2s1
composite z-score [1]: 0.478 | z-score [2]: -4.73 (inactive) | z-score [3]: 0.802 (inactive) | z-score [4]: -1.05 (inactive) | composite z-score [5]: 0.16 | composite z-score [6]: -0.0468 | composite z-score [7]: 1.2 | composite z-score [8]: 0.663 | composite z-score [9]: 1.52 | z-score [10]: 2.49 (inactive) | composite z-score [11]: -0.105 | z-score [12]: 3.33 (inactive) | z-score [13]: 0.299 (inactive) | z-score [14]: 0.851 (inactive) | z-score [15]: -0.515 (inactive) | z-score [16]: 1.02 | z-score [17]: 1.27 (inactive) | z-score [18]: -0.694 (inactive) | z-score [19]: 0.339 | z-score [20]: -0.997

CC(C)(C)OC(=O)CC[C@@]12N=C(c3ccc(OCCCO)cc3)O[C@@H]1c1ccccc1CN(Cc1ccccc1)C2=O
composite z-score [1]: 0.822 | z-score [2]: -4.74 (inactive) | z-score [3]: 0.344 (inactive) | z-score [4]: -2.32 (inactive) | composite z-score [5]: 0.197 | composite z-score [6]: 0.0756 | composite z-score [7]: 0.161 | composite z-score [8]: -0.0105 | composite z-score [9]: 1.04 | z-score [10]: 0.71 (inactive) | composite z-score [11]: 0.33 | z-score [12]: 28 (active) | z-score [13]: 25.8 (active) | z-score [14]: 2.02 (inactive) | z-score [15]: 2.14 (inactive) | z-score [16]: 0.302 | z-score [17]: 0.622 (inactive) | z-score [18]: -0.441 (inactive) | z-score [19]: -1.44 | z-score [20]: -0.633

NC(=O)NCC#Cc1ccc2c(c1)[C@]1(C(=O)N2)[C@H](c2ccc(OCCO)cc2)N2[C@H](c3ccccc3)[C@H](c3ccccc3)OC(=O)[C@H]2[C@@H]1C(=O)Nc1nc2ccccc2s1
composite z-score [1]: 0.151 | z-score [2]: -0.0246 (inactive) | z-score [3]: -0.0246 (inactive) | z-score [4]: 0.625 (inactive) | composite z-score [5]: 0.453 | composite z-score [6]: 0.0253 | composite z-score [7]: -0.033 | composite z-score [8]: 0.254 | composite z-score [9]: 0.0186 | z-score [10]: 2 (inactive) | composite z-score [11]: 0.122 | z-score [12]: 2.5 (inactive) | z-score [13]: 2.06 (inactive) | z-score [14]: 1.53 (inactive) | z-score [15]: 1.33 (inactive) | z-score [16]: -0.199 | z-score [17]: 1.43 (inactive) | z-score [18]: 0.57 (inactive) | z-score [19]: 1.16 | z-score [20]: 0.0942

COc1ccc(C#Cc2ccc3c(c2)[C@]2(C(=O)N3)[C@H](c3ccc(O)cc3)N3[C@H](c4ccccc4)[C@H](c4ccccc4)OC(=O)[C@H]3[C@@H]2C(N)=O)cc1
composite z-score [1]: 0.295 | z-score [2]: -5.1 (inactive) | z-score [3]: 0.209 (inactive) | z-score [4]: -0.532 (inactive) | composite z-score [5]: -0.881 | composite z-score [6]: -0.153 | composite z-score [7]: 0.255 | composite z-score [8]: -0.0088 | composite z-score [9]: -0.301 | z-score [10]: 1.63 (inactive) | composite z-score [11]: -0.147 | z-score [12]: 2.89 (inactive) | z-score [13]: 1.58 (inactive) | z-score [14]: 0.672 (inactive) | z-score [15]: 1.23 (inactive) | z-score [16]: 0.76 | z-score [17]: 1.76 (inactive) | z-score [18]: -1.43 (inactive) | z-score [19]: 0.618 | z-score [20]: -1.55

CC1CC/C=C\[C@H]2OC34C=CCN(C(C)C)C(=O)[C@H]3N(C(CO)C(C)C)C(=O)[C@@H]4C2C(=O)O1 (stereo not given in full)
composite z-score [1]: -0.0784 | z-score [2]: 0.114 (inactive) | z-score [3]: -0.346 (inactive) | z-score [4]: -0.791 (inactive) | composite z-score [5]: -1.28 | composite z-score [6]: -0.133 | composite z-score [7]: -0.87 | composite z-score [8]: -0.22 | composite z-score [9]: -0.137 | z-score [10]: 2.16 (inactive) | composite z-score [11]: -0.225 | z-score [12]: 1.3 (inactive) | z-score [13]: -0.74 (inactive) | z-score [14]: 0.604 (inactive) | z-score [15]: -0.531 (inactive) | z-score [16]: 0.0551 | z-score [17]: 1.49 (inactive) | z-score [18]: 0.743 (inactive) | z-score [19]: 1.79 | z-score [20]: 1.06

CCCCCCC#C[Si](O[C@H](c1ccccc1)c1cn(Cc2ccccc2)nn1)(C(C)C)C(C)C
composite z-score [1]: -0.0163 | z-score [2]: -1.53 (inactive) | z-score [3]: -1.23 (inactive) | z-score [4]: -1.35 (inactive) | composite z-score [5]: 0.239 | composite z-score [6]: -0.128 | composite z-score [7]: 0.122 | composite z-score [8]: 0.345 | composite z-score [9]: 0.609 | z-score [10]: 3.05 (inactive) | composite z-score [11]: -0.101 | z-score [12]: 1.66 (inactive) | z-score [13]: -0.226 (inactive) | z-score [14]: -0.0275 (inactive) | z-score [15]: -0.327 (inactive) | z-score [16]: 0.35 | z-score [17]: -0.941 (inactive) | z-score [18]: 0.369 (inactive) | z-score [19]: -1.87 | z-score [20]: 1.68

CC(C)N1C(=O)c2ccccc2[C@@H](C(=O)NCc2ccccc2)[C@@H]1c1ccc(CO)cc1
composite z-score [1]: 0.0422 | z-score [2]: -0.144 (inactive) | z-score [3]: 0.0279 (inactive) | z-score [4]: -0.659 (inactive) | composite z-score [5]: -1.17 | composite z-score [6]: -0.206 | composite z-score [7]: 0.81 | composite z-score [8]: 0.436 | composite z-score [9]: -0.49 | z-score [10]: 1.12 (inactive) | composite z-score [11]: -0.15 | z-score [12]: 2.59 (inactive) | z-score [13]: 0.425 (inactive) | z-score [14]: 0.884 (inactive) | z-score [15]: 0.818 (inactive) | z-score [16]: 0.325 | z-score [17]: -0.00885 (inactive) | z-score [18]: 0.454 (inactive) | z-score [19]: -0.101 | z-score [20]: 0.538
